The results in this text go back to article PMC7862700, “An all-to-all approach to the identification of sequence-specific readers for epigenetic DNA modifications on cytosine”.

Holding throughout (test): DAPPL (digital affinity profiling via proximity ligation, sequencing); 10 mM Tris-HCl pH 7.5, 50 mM NaCl, 1 mM DTT, 4% glycerol, room temperature, 30 min; GST-TFs on glutathione beads, 16-mer random dsDNA library, 0.1% formaldehyde crosslink after washing; high values mean tight binding
Common to all, as to conditions: protein: recombinant; tags: N-terminal GST; dsDNA, one strand shown

For test [1], the target named is T1, ELK1 (Homo sapiens, UniProt P19419 1-428).
T1 sequence: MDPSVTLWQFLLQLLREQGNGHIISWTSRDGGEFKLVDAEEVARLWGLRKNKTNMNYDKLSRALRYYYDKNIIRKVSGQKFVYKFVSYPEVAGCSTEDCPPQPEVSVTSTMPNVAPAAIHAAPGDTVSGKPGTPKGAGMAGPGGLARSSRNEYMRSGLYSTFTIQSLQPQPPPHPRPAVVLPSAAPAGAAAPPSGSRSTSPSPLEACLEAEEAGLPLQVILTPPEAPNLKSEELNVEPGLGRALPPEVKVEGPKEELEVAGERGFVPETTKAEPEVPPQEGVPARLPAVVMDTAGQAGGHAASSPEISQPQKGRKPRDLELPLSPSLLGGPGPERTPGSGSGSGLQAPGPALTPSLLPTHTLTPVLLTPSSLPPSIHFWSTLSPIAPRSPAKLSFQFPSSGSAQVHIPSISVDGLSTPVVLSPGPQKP
The method in brief:
(§1)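 Beads coated with glutathione captured GST-fused human transcription factors that had been expressed in yeast, and the factors were then given DNA barcodes and pooled with a tag-only sample. The pools were incubated with 200 nmole of a random double-stranded 16-mer DNA library in Tris/NaCl/DTT/glycerol buffer for 30 min at room temperature, washed, crosslinked with 0.1% formaldehyde and proximity-ligated with BsaI/T4 ligase at 37 °C for 1 h. PCR amplification and Illumina NextSeq500 sequencing came last. Binding signal is each hexamer's read frequency for a factor divided by its frequency for the tag-only sample.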

Test [2] has as its target T2, GABPA (Homo sapiens, UniProt Q06546 1-454).
T2 sequence: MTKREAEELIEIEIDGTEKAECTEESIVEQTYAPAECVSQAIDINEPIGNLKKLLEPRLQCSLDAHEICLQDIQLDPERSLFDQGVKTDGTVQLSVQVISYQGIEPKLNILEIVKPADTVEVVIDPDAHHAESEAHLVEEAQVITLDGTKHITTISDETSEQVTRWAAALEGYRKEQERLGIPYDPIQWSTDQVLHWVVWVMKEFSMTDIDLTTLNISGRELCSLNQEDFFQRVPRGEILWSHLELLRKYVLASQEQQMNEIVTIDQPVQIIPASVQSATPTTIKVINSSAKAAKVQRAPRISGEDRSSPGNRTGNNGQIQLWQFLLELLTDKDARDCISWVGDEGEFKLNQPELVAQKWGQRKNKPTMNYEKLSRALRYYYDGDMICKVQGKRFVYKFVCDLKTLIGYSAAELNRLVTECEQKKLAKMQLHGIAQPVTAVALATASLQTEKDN
The method, boiled down:
as §1

Test [3] addresses T3, ERG (Homo sapiens, UniProt P11308 1-479).
T3 sequence: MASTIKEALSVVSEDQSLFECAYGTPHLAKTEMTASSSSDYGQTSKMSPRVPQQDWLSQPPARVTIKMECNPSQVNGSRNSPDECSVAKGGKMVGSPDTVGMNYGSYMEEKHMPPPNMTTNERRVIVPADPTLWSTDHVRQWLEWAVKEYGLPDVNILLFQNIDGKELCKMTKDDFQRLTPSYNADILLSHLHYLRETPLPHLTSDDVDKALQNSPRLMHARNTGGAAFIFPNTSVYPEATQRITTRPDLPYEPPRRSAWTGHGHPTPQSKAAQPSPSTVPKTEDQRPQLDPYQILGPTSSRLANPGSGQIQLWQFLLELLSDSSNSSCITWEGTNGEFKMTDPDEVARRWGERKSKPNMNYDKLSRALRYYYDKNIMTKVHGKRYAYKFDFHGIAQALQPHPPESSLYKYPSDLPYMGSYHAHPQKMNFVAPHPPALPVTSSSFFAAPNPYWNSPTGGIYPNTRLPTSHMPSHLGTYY
The method in brief: as §1

The target of test [4] is ELF1 (Homo sapiens, UniProt P32519 1-619). The method, boiled down: as §1
Test [5] concerns the target SPI1 (Homo sapiens, UniProt P17947 1-270). The method, boiled down: as §1
The target of test [6] is SPIB (Homo sapiens, UniProt Q01892 1-262). The method, boiled down: as §1
Test [7] deals with T4, FEV (Homo sapiens, UniProt Q99581 1-238).
T4 sequence: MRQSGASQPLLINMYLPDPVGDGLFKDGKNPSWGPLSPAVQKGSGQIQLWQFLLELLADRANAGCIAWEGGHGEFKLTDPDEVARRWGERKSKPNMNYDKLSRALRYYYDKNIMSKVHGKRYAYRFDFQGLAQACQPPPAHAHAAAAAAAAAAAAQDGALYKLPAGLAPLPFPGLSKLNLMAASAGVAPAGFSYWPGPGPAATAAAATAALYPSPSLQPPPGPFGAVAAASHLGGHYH
The method, boiled down:
as §1

Test [8] concerns the target ETV5 (Homo sapiens, UniProt P41161 1-510). The method, boiled down: as §1
In test [9] the target is ELF4 (Homo sapiens, UniProt Q99607 1-663). The method in brief: as §1
Test [10] addresses T5, ELK4 (Homo sapiens, UniProt P28324-2 1-405).
T5 sequence: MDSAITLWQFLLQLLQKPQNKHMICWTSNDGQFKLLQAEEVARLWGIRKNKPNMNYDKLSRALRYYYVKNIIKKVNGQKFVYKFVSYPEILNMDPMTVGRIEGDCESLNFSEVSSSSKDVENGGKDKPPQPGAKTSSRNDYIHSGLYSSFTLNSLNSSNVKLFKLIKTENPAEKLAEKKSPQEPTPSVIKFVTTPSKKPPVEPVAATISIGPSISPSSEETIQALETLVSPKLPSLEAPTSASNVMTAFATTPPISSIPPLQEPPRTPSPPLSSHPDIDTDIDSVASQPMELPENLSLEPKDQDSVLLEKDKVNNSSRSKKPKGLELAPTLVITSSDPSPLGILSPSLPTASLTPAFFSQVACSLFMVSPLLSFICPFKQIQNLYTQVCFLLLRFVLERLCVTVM
The method in brief: as §1

Test [11] deals with T6, ETV2 (Homo sapiens, UniProt O00321 1-342).
T6 sequence: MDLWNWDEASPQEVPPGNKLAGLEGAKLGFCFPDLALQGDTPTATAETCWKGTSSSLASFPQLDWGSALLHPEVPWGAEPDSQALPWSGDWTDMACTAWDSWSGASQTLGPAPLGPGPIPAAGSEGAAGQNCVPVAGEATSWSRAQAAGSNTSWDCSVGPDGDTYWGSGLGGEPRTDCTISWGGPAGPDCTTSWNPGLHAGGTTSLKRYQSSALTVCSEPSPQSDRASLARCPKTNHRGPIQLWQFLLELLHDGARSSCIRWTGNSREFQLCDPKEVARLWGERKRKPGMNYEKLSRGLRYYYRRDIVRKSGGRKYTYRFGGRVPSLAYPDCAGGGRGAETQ
The method in brief:
as §1

The target in test [12] is ETV1 (Homo sapiens, UniProt P50549 1-477). The method in brief:
as §1

Test [13] concerns the target T7, ERF (Homo sapiens, UniProt P50548 1-548).
T7 sequence: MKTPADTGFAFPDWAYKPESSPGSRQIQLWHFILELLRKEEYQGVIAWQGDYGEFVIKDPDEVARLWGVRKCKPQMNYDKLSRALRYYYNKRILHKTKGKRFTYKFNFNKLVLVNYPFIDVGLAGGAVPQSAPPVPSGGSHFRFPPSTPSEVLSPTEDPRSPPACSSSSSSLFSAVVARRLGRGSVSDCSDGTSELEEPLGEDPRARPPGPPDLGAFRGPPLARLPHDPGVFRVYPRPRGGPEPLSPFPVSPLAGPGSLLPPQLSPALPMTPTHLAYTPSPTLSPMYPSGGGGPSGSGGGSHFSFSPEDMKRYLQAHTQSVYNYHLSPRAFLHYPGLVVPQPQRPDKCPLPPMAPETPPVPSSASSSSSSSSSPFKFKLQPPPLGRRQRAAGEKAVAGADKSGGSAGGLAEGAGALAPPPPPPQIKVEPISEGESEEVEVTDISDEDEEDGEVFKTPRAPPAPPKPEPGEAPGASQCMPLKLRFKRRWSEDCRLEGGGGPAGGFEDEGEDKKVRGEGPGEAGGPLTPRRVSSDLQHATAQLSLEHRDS
The method, boiled down:
as §1

Test [14] has as its target T8, ETV3L (Homo sapiens, UniProt Q6ZN32 1-361).
T8 sequence: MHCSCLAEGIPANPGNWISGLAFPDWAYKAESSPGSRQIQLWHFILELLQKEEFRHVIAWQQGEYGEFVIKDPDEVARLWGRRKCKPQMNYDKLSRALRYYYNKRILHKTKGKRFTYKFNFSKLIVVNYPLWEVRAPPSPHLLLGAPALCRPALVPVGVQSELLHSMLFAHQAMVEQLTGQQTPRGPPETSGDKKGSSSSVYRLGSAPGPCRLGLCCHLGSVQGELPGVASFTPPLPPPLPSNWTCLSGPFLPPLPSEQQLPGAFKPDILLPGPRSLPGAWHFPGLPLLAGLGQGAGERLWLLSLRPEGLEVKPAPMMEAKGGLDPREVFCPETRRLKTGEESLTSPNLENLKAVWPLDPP
The method in brief:
as §1

The target in test [15] is T9, ETS2 (Homo sapiens, UniProt P15036 1-469).
T9 sequence: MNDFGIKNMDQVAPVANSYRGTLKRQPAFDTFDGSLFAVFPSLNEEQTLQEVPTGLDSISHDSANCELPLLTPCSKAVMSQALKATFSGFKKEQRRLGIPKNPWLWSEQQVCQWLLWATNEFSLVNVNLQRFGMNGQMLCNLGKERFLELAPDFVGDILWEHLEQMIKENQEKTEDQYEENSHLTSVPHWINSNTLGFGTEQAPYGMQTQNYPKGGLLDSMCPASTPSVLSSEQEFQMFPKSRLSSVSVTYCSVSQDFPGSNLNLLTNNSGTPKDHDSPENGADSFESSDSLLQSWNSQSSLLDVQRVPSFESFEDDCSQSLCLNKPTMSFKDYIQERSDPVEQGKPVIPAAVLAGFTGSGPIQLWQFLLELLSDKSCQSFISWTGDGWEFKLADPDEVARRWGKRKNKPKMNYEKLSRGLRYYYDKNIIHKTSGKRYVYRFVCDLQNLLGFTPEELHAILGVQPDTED
The method in brief:
as §1

The target in test [16] is T10, SPDEF (Homo sapiens, UniProt O95238 1-335).
T10 sequence: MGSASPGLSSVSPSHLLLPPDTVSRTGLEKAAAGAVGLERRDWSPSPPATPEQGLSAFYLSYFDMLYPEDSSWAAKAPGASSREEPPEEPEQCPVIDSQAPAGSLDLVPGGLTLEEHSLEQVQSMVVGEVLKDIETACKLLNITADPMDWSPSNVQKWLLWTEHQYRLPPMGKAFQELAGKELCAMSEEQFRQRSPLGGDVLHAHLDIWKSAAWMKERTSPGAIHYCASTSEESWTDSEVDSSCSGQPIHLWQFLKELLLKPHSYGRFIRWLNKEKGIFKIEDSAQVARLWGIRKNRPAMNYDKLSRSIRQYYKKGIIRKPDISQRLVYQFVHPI
The method in brief:
as §1

Test [17] addresses T11, ETV7 (Homo sapiens, UniProt Q9Y603 1-341).
T11 sequence: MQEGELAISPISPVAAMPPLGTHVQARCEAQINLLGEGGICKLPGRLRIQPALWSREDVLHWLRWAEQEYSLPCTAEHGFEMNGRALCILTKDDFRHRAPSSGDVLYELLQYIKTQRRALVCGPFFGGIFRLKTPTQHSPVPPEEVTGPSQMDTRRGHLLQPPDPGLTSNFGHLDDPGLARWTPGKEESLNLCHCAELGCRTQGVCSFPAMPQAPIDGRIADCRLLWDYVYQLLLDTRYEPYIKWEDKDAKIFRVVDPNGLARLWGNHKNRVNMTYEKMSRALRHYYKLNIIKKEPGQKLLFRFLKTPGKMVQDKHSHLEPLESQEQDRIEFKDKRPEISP
The method, boiled down:
as §1

Test [18] has as its target T12, ETV3 (Homo sapiens, UniProt P41162-2 1-143).
T12 sequence: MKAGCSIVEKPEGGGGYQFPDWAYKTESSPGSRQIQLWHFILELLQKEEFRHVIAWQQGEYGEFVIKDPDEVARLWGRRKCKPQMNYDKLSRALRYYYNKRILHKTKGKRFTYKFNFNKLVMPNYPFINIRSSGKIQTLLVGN
The method in brief: as §1

In test [19] the target is ETV6 (Homo sapiens, UniProt P41212 1-452). The method in brief:
as §1

Sequence of ETV6 (P41212 whole entry): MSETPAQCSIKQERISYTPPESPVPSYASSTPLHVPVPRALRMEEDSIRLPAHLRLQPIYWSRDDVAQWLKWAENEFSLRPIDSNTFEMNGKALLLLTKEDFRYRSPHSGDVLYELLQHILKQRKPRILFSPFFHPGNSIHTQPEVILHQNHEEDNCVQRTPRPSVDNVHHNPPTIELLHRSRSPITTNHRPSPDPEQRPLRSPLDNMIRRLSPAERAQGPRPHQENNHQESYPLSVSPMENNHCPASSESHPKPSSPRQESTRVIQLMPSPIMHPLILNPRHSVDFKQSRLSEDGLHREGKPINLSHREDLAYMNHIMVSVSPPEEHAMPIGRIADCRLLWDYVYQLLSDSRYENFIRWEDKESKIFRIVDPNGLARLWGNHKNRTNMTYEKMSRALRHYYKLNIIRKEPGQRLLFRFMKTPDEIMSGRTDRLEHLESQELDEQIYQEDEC
Sequence of ELF4 (Q99607 whole entry): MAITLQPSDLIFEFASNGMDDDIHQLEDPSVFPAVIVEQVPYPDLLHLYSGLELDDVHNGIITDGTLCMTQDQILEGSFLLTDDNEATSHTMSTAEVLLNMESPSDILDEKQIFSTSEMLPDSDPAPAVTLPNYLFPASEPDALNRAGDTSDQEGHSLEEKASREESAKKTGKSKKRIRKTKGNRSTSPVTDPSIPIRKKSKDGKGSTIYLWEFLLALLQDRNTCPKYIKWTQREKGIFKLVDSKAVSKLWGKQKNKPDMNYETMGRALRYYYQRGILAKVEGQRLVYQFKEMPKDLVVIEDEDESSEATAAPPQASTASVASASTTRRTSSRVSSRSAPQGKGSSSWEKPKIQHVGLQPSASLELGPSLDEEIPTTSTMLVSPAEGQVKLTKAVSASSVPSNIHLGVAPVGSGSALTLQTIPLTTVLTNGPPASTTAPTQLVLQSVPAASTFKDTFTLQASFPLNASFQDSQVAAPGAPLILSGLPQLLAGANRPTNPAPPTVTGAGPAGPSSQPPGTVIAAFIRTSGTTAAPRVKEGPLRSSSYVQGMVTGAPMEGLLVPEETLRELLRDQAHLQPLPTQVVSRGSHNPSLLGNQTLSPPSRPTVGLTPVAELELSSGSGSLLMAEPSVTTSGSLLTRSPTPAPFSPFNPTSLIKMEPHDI
Sequence of ETV1 (P50549 whole entry): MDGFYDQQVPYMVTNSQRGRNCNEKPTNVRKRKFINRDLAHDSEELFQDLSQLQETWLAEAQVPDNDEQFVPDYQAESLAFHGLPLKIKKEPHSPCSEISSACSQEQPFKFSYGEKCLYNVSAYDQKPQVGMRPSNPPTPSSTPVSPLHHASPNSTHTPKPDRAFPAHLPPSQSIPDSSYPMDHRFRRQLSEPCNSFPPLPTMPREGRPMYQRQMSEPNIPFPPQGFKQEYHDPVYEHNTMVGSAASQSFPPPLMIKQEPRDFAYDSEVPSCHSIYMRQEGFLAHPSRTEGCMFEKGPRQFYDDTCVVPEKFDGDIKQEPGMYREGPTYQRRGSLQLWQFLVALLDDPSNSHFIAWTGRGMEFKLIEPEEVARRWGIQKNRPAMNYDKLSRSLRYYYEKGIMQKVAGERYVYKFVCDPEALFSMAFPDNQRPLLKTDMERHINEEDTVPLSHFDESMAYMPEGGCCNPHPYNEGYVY
Sequence of SPIB (Q01892 whole entry): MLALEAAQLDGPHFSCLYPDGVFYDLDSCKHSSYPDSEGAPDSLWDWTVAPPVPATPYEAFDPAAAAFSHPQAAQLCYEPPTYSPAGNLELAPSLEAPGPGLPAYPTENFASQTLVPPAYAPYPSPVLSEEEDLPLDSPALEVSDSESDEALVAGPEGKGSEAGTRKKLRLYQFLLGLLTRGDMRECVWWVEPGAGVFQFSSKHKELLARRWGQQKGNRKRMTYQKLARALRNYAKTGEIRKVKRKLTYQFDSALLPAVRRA
Sequence of ELF1 (P32519 whole entry): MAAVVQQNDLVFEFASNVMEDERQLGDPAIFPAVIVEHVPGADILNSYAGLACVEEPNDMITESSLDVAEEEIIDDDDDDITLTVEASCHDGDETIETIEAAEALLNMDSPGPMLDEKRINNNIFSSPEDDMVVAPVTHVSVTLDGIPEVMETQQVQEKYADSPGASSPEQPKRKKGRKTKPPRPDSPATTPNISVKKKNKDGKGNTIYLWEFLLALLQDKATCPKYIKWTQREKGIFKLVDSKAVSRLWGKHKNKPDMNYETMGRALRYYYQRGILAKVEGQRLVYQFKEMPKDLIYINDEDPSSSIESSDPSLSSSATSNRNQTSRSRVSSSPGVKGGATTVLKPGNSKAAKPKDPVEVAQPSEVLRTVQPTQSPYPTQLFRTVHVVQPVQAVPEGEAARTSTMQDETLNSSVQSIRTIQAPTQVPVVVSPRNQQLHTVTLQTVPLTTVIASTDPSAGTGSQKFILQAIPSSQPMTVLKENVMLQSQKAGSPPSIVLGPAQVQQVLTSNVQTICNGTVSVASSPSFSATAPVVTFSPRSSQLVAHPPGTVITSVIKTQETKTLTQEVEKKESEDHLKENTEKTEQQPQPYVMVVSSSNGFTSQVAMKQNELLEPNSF
Sequence of ETV5 (P41161 whole entry): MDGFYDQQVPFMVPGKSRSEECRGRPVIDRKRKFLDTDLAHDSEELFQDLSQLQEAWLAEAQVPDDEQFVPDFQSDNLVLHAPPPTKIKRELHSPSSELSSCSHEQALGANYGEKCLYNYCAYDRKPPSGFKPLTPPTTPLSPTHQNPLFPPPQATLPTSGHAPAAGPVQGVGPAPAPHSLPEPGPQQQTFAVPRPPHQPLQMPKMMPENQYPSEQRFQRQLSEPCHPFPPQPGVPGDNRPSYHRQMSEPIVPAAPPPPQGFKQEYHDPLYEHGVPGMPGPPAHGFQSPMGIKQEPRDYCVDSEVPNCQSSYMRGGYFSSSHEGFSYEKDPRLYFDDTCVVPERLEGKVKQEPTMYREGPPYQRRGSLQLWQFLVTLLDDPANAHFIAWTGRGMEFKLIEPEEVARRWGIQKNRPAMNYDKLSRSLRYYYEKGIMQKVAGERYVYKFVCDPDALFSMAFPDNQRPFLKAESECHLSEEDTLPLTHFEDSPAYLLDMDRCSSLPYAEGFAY

Take ATCAAA: the binding signal in [1] is 1.05 fold enrichment (6-mer frequency, TF over GST control); in test [2] it was 1.13 fold enrichment (6-mer frequency, TF over GST control); in test [3], 1.11 fold enrichment (6-mer frequency, TF over GST control); in test [4] it was 1.07 fold enrichment (6-mer frequency, TF over GST control); in [5], 1.06 fold enrichment (6-mer frequency, TF over GST control); in test [6], 1.02 fold enrichment (6-mer frequency, TF over GST control). Also, the binding signal is 1.03 fold enrichment (6-mer frequency, TF over GST control) in test [7]; 1.06 fold enrichment (6-mer frequency, TF over GST control) in test [8]; 1.12 fold enrichment (6-mer frequency, TF over GST control) in test [9]; 1.1 fold enrichment (6-mer frequency, TF over GST control) in [10]; 1.11 fold enrichment (6-mer frequency, TF over GST control) in test [11]; 1.15 fold enrichment (6-mer frequency, TF over GST control) in [12]. In addition, the binding signal in test [13] is 1.08 fold enrichment (6-mer frequency, TF over GST control); in test [14] it was 1.08 fold enrichment (6-mer frequency, TF over GST control); in test [15] it was 1.07 fold enrichment (6-mer frequency, TF over GST control); in [16], 1.06 fold enrichment (6-mer frequency, TF over GST control); in test [17], 1.1 fold enrichment (6-mer frequency, TF over GST control); in test [18] it was 1.01 fold enrichment (6-mer frequency, TF over GST control). The binding signal in test [19] is 1.07 fold enrichment (6-mer frequency, TF over GST control).
